The source of these data is PubChem BioAssay (NCATS).

The conditions of assay [1]: Ebola virus entry assay, green fluorescence channel.
For assay [2] the following is noted: Ebola virus entry assay, blue channel fluorescence.
For assay [3] the following is noted: Ebola virus entry assay, green channel fluorescence.
For assay [4] the following is noted: Ebola virus entry assay, reporter ratio channel; Channel type: primary.
The conditions of assay [5]: Ebola virus entry assay, blue channel (ratio component).
A short description of assay [6]: qHTS assay for measurement of the activity of small molecule inhibitors on Zika virus induced Caspase-3 activity in human iPSC derived neural progenitor cells (hNPCs) (AID 1224857; active means well fitted curve in the direction sought with a large enough effect; an effect the other way counts as inactive or inconclusive; further: % of control where 0% means no effect; nearly all actives have a fitted effect of over 65% in size). The note with it: hNPCs ZIKV-induced caspase-3/7, Caspase-Glo luminescence, 6 h; series mostly up to 45.7 µM. The gist of the method: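 Values are percent inhibition of virus-induced caspase-3/7 signal, scaled between uninfected cells and ZIKV-infected cells. Infection used 2 FFU/cell for 6 h after 1 h compound exposure.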
In general terms: Quantitative high-throughput screening tests each substance at several concentrations.

Assay [7] can be described thus: qHTS assay for measurement of the activity of small molecule inhibitors on Zika virus induced Caspase-3 activity in human astrocytoma cells (AID 1224859; active means well fitted curve in the direction sought with a large enough effect; an effect the other way counts as inactive or inconclusive;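 further: plate controls were ZIKV-infected untreated cells for no effect and uninfected cells for full effect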). Conditions: SNB-19 ZIKV-induced caspase-3/7, luminescence, 6 h; series mostly up to 45.7 µM. In a few lines:
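Compound added 1 h pre-infection; ZIKV 2 FFU/cell on SNB-19 cells, 6 h, 37 C/5% CO2. Caspase-Glo 3/7 luminescence; values as % inhibition of ZIKV-induced caspase activity.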

Assay [8] can be described thus: qHTS assay to identify small molecule inhibitors of chordoma cells - UCH-2 (AID 1259356; active means well fitted curve in the direction sought with a large enough effect; an effect the other way counts as inactive or inconclusive; further: on the % scale 0 is the no-effect control and ±100 the full control effect). Conditions: UCH-2 chordoma viability, CellTiter-Glo ATP luminescence, 48 h; series mostly up to 46.1 µM.
Assay [9] is described as follows: Immunotoxin (HA22) sensitization/mitigation study. Vehicle arm (PBS) (AID 1159510). The note with it: cancer cells viability with PBS vehicle (HA22 study); series mostly up to 46.1 µM.
A short description of assay [10]: Immunotoxin (SS1P) sensitization/mitigation study. Vehicle arm (DMEM) (AID 1159513). The note with it: cell viability with vehicle (DMEM); series mostly up to 46.1 µM.
The nature of assay [11]: qHTS assay to identify small molecule inhibitors of chordoma cells - UCH-1 (AID 1259355; active means well fitted curve in the direction sought with a large enough effect; an effect the other way counts as inactive or inconclusive; further: on the % scale 0 is the no-effect control and ±100 the full control effect; nearly all actives have a fitted effect of over 55% in size). Conditions: UCH-1 chordoma viability, CellTiter-Glo, 48 h, combination; series mostly up to 46.1 µM. The gist of the method: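 Seed 800 cells per well; incubate overnight at 37 C, 5% CO2. Add test compounds (15 concentrations), then the auranofin–topoisomerase-agent combination. Incubate 48hr, add CellTiter-Glo, wait 30min, read luminescence.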

Assay [12] is described as follows: High-throughput drug toxicity screening in the BPDCN cell line Gen2.2 (AID 1224824).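 Further: cells exposed to compounds for 48 h before reading.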 The note with it: Gen2.2 BPDCN cells; at 45.8 µM (top of the series). The gist of the method:
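Gen2.2 cells, 500 per well in phenol red-free RPMI with 10% FBS, exposed to compounds 48 h at 37 C, 5% CO2; viability by CellTiter-Glo luminescence. Percent activity scaled to DMSO (100%) and 9.2 uM bortezomib final (0%).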

Assay [13] in a line: High-throughput drug toxicity screening in the BPDCN cell line Cal-1 (AID 1224825). The note with it: Cal-1 BPDCN cell viability, qHTS; at 45.8 µM (top of the series). The gist of the method: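 500 Cal-1 cells/well, RPMI + glutamine + 10% FBS (phenol red-free); cpd added by pin tool; 48 h, 37C, 5% CO2; CTG 15 min RT, lumi read. Normalised: DMSO 100%, bortezomib 9.2 uM 0%.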

Assay [14] in a line: qHTS Screen of the MIPE 4.0 Collection Against Ewings Sarcoma (RDES) (AID 1259252; active means well fitted curve in the direction sought with a large enough effect; an effect the other way counts as inactive or inconclusive; further: potency means the concentration at half of the fitted maximal effect; nearly all actives have a fitted effect of over 35% in size). Conditions: RD-ES Ewing sarcoma viability, CellTiter-Glo, 48 h; series mostly up to 45.8 µM. In a few lines: (§1)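 CellTiter-Glo luminescence after 48 h compound exposure (titration) gave viability; percent activity used DMSO-treated cells as no inhibition and medium-only wells as full inhibition. Cells grown in RPMI/5% FBS, dosed 4 h post-seeding.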

Assay [15] can be described thus: qHTS Screen of the MIPE 4.0 Collection Against Ewings Sarcoma (TC71) (AID 1259253; active means well fitted curve in the direction sought with a large enough effect; an effect the other way counts as inactive or inconclusive; further: nearly all actives have a fitted effect of over 40% in size; further: potency means the concentration at half of the fitted maximal effect). Conditions: TC71 Ewing sarcoma viability, CellTiter-Glo, 48 h; series mostly up to 45.8 µM. In a few lines:
as §1

Assay [16] in a line: qHTS Screen of the MIPE 4.0 Collection Against Ewings Sarcoma (EW8) (AID 1259255; active means well fitted curve in the direction sought with a large enough effect; an effect the other way counts as inactive or inconclusive; further: nearly all actives have a fitted effect of over 35% in size; further: potency means the concentration at half of the fitted maximal effect;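 on viability: 100% = DMSO-treated cells and 0% = medium-only wells without cells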). Conditions: EW8 Ewing sarcoma viability, CellTiter-Glo, 48 h; series mostly up to 45.8 µM. The gist of the method:
as §1

The nature of assay [17]: qHTS Screen of the MIPE 4.0 Collection Against Ewings Sarcoma (TC32) (AID 1259256; active means well fitted curve in the direction sought with a large enough effect; an effect the other way counts as inactive or inconclusive; further: nearly all actives have a fitted effect of over 45% in size; further: potency means the concentration at half of the fitted maximal effect). Conditions: TC32 Ewing sarcoma viability, CellTiter-Glo, 48 h; series mostly up to 45.8 µM. The gist of the method:
as §1

For assay [18] the following is noted: Ebola virus entry assay, ratio channel.

Results filed as inconclusive are left out. For some assays here: Results with a measured potency or affinity are listed apart. Calls of active or inactive are those of the source. Unless noted, how the calls were made is not given here.
Wherever efficacy is given: 0% is about no effect.

Take `C[C@@H]1CN(C2CCC(C#N)(c3ccc(F)cc3)CC2)CC[C@]1(C(=O)O)c1ccccc1` (stereo partly specified): the efficacy in assay [1] was 31.9% (inactive). In addition, the compound was called inactive in assay [2], in [3], in assay [4], in assay [5] and in [7]. The Potency result in assay [6] and in [8] was “inactive” each time.

On to `Cc1[nH]c(=O)c(C#N)cc1-c1ccc2nccn2c1`, for which the efficacy in assay [1] was -27% (inactive). Further, the call in [2], in assay [3], in assay [4], in [5] and in [10] was inactive. Moreover, in assay [9], the Potency entry was “inactive”.

Turning to `COCC(=O)N(c1c(C)cccc1C)C(C)C(=O)OC` (stereo unspecified), in assay [1], the efficacy was -46.6% (inactive). The compound was classed as inactive in [2], in assay [3], in assay [4], in assay [5] and in assay [7]. In addition, the Potency entry in assay [6], in assay [11] and in assay [8] was “inactive” in each case.

Turning to `C[C@@H]1C[C@@H]([C@H](O)CC2CC(=O)NC(=O)C2)C(=O)[C@@H](C)C1`, in [1], the efficacy is -17.6% (inactive). Moreover, the result in [2], in assay [4], in assay [5] and in assay [7] was inactive. The cell viability, % of control (lower = more cytotoxic) in [12] is 19.5%. Also, the viability (% of control) in assay [13] worked out at 10.9%. The Potency result in assay [6] is “inactive”. Besides, the Potency is 0.418 µM (active) in [14], 0.235 µM (active) in [15], 0.148 µM (active) in [16] and 0.132 µM (active) in assay [17].

In the case of `Cc1ccc(N=CN(C)C=Nc2ccc(C)cc2C)c(C)c1`, in assay [1], the efficacy was -16% (inactive). Moreover, the outcome in [2], in assay [3], in assay [4], in assay [5] and in assay [7] was inactive. Besides, the Potency entry in assay [6], in assay [11] and in assay [8] was “inactive” each time.

For the compound `COC(=O)C1=CCCN(C)C1`, in assay [1], the efficacy was 26.3% (inactive). Also, the outcome in [2], in [3], in assay [4], in assay [5] and in assay [7] was inactive. Moreover, the cell viability, % of control (lower = more cytotoxic) in assay [12] came out at 166%. For the same compound, the viability (% of control) in assay [13] is 129%. Further, the Potency result in [6], in assay [15], in [11] and in assay [8] was “inactive” throughout.

For the compound `CC(C)(O)C(Cl)(Cl)Cl`, in assay [1], the efficacy was -12.3% (inactive). For the same compound, the call in [2], in assay [3], in assay [4], in assay [5] and in [7] was inactive. Further, the Potency result in assay [6], in assay [11] and in assay [8] was “inactive” in each case.

Take `Cc1c(Cl)c(=O)oc2cc(OP(=O)(OCCCl)OCCCl)ccc12`: the efficacy in assay [1] is 115% (inactive). Moreover, the call in assay [2], in assay [18], in [4] and in assay [7] was inactive. The Potency result in assay [11] and in assay [8] was “inactive” each time.

What is called AC50 is the concentration at which the activity in the assay is half-maximal. With `CN1[C@@H]2CC[C@H]1CC(OC(=O)c1cc(Cl)cc(Cl)c1)C2` (stereo partly specified), the efficacy in assay [1] was 82.4% (inactive). Besides, the AC50 in [2] was 25.1 µM (active); in assay [18] it was 28.2 µM (active); in assay [4], 28.2 µM (active). Further, the Potency result in [6] and in [8] was “inactive” each time. Besides, in assay [7], the result was inactive.

Consider `c1ccc2nc(N3CCNCC3)ccc2c1`, for which, in assay [1], the efficacy was 106% (inactive). Besides, the AC50 in assay [2] was 39.8 µM (active); in [18] it was 35.5 µM (active); in assay [4] it was 35.5 µM (active). In addition, the Potency result in assay [6] and in assay [8] was “inactive” throughout. Further, the result in assay [7] was inactive.

As to `COc1ccc(C(=O)N2CCCC2=O)cc1`, the efficacy in [1] was -13.7% (inactive). Also, the result in assay [2], in [3], in [4], in assay [5] and in assay [7] was inactive. In assay [12], the cell viability, % of control (lower = more cytotoxic) is 46.4%. Besides, the viability (% of control) in assay [13] was found to be 41.6%. The Potency entry in assay [6], in [15], in assay [16], in assay [17], in [11] and in assay [8] was “inactive” throughout.
